# Laboratory results as given in ChEMBL document CHEMBL4513216, “Probing the Open Global Health Chemical Diversity Library for Multistage-Active Starting Points for Next-Generation Antimalarials” (ACS Infect Dis, 2020).
# Out of some 69,000 compounds screened, about 8,600 (12%) showed an effect of 50% or more. For the sample, strong results were picked, then their nearest neighbours and some compounds at random.
# System: Plasmodium berghei
# Assay: Screen against P. berghei liver stage (PbLuc), transformed with Luciferase, at 10uM
# Type: functional, HepG2
# Conditions: tested at 10 uM
row,SMILES,INHIBITION [%]
1,CCC(=O)Nc1cccc(OCC(=O)N(C)Cc2nc(C)c[nH]2)c1,3.82
2,CCC(O)CN1CCN(C(=O)CN(C)c2ccc(Cl)cn2)CC1 (stereo not drawn),3.03
3,O=C(c1ccncc1)N1CC[C@@H](O)[C@@H](O)[C@H](N2CCC(F)(F)CC2)C1,27.8
4,Cc1cccc(CN2CCc3onc(CO)c3C2)n1,28.5
5,Cc1nc(NC(=O)CCc2c(C)nc3cc(O)nn3c2C)sc1C,-14.7
6,CSc1ncc(C(=O)N2C[C@@H]3CC[C@H]2CN(S(=O)(=O)N(C)C)C3)cn1,-9.92
7,O=C1N[C@H]2OCCC[C@H]2[C@H](c2ccc(C(=O)O)cc2)N1,-1.25
8,Cc1cc(CN2CCC(O)(Cn3ccc4ncccc43)CC2)c(C)s1,23.2
9,Cn1ccc2cc(C(=O)Nc3nc[nH]n3)ccc21,11.6
10,O=C(c1ccc[nH]1)N1CCC2(CC1)CC(Oc1cccnc1)CO2 (stereo not drawn),22.5
11,Clc1cc(CN2CCCN3CCCC3C2)c2ncccc2c1 (stereo not drawn),55
12,Cc1cccc(OCCCNC(=O)Cn2ccc(C)cc2=O)c1,-12.9
13,CC(C)c1nnc2n1CCN(Cc1cccc3c1OCCO3)C2,-67.8
14,CCn1cnnc1CNC(=O)NC(c1cccs1)C1CCCC1 (stereo not drawn),-9.76
15,CC(C)(C)OC(=O)N1CCCc2ccc(NCc3cc[nH]c3)cc21,92.1
16,COc1cc(Oc2ccc(C(N)=O)cn2)ccc1CN1CCCC1,-0.27
17,Cn1cc(CN2CCC(F)(F)C3(CCN(c4ccccn4)C3)C2)cn1 (stereo not drawn),0.618
18,Cc1ncc2c(n1)C1(CCN(C(=O)C3CC3)CC1)OCC2,7.15
19,Cn1c(CN2CCC(OCc3cccnc3)CC2)cc2ccccc21,56.2
20,COc1cccc(CNc2cnn(CC(F)F)c2)c1,8.53
21,CC(C)N1CCCC(c2cc(C(F)(F)F)nc3nccn23)C1 (stereo not drawn),3.03
22,CCNC(=O)N1CCC(=Cc2ccccc2)CC1,63.3
23,O=C(NCC1CC1)[C@@H]1CC[C@@H]2[C@@H](CCN2Cc2ccco2)O1,-35
24,CNc1snc(C)c1C(=O)N1CCCC(n2cc(C)cn2)C1 (stereo not drawn),58.5
25,CS(=O)(=O)NCc1cc2n(n1)CCCN(Cc1nc3ccccc3[nH]1)C2,20.1
26,CN1CCCN(CC(=O)N2CCc3[nH]c(-c4ccccc4)nc3C2)CC1,17.6
27,O=C(CCC(=O)N1CCCC1c1ccsc1)N1CCOCC1 (stereo not drawn),7.24

row,SMILES,INHIBITION [%]
1,CC(=O)c1cccc(OC(C)C(=O)Nc2cnn(CCN(C)C)c2)c1 (stereo not drawn),34.2
2,CC1CCN(C(=O)C2(Cc3cc(C4CCOC4)no3)CCNCC2)CC1 (stereo not drawn),32.3
3,Cn1cc(CN2CCc3c(cnc(-c4ccccc4)c3C(=O)O)C2)cn1,23.3
4,O=C(NCCO)c1sc2ncccc2c1C1CNCCO1 (stereo not drawn),9.98
5,Cc1cnc2c(S(=O)(=O)NC3CCS(=O)(=O)C3)cccc2c1 (stereo not drawn),10
6,CCc1nnc(CNC2CCc3nc(C(C)C)nn3C2)o1 (stereo not drawn),-19.4
7,O=C(COCCOc1ccccc1)Nc1ccnn1CC1CCOC1 (stereo not drawn),69.9
8,Nc1ncccc1C(=O)NCc1ccc(Br)cc1,-26.3
9,CCOc1ccc(CN(C)C(=O)NC(C)c2nncn2C)cc1 (stereo not drawn),-6.75
10,CNS(=O)(=O)c1ccc(C)c(C(=O)NCCNc2ncccn2)c1,-7.81
11,Cc1ccc(S(=O)(=O)N2CCc3nc(C4CCNCC4)ncc3C2)cc1,68.2
12,O=C(C[C@@H]1COC[C@H]2CN(CC3CC3)C[C@@H]12)NCc1cccnc1,53.4
13,CC(C(=O)N1CCOCC1)n1cncn1 (stereo not drawn),-18.8
14,CC1CC(=O)c2cc(C(=O)N3CCOCC3)c(=O)[nH]c2C1 (stereo not drawn),13.9
15,Cn1cc(CN2CC[C@@H]3[C@@H]2CCN3C(=O)c2cccc(F)c2)cn1,10.1
16,COCC(=O)N1CCN(C(=O)c2scnc2C)CC1,21.3
17,COc1cccc(CNC(=O)c2cccnc2N)c1,0.207
18,CN(C)C(=O)CC1CC2(CCN(Cc3ccco3)CC2)c2ccccc21 (stereo not drawn),75
19,Cn1cc(S(=O)(=O)Nc2c(F)cccc2N2CCCC2)cn1,-11.9
20,CCc1cnc(C)nc1NC1CC(=O)N(CC)C1 (stereo not drawn),14.9
21,COc1ccc(Cl)cc1NCc1nc2[nH]c(C)c(C)c(=O)n2n1,16
22,CCOC(=O)C1CCN(C(=O)CN2CCCC2c2ccccc2C)CC1 (stereo not drawn),70.1
23,Cc1nc(CN2CCO[C@@H]3CC(COc4ccccn4)C[C@H]32)cs1 (stereo partly drawn),31.5
24,Cc1nnc2n1CCN(C(=O)c1cn(-c3ccc(F)cc3)nn1)C2,-6.39
25,COc1ccc(-n2ncc(C(C)NC3Cc4ccccc4C3)c2C)cc1 (stereo not drawn),63.8
26,Cc1cc(C)nc(C2CCN(C(=O)c3cnco3)C2)n1 (stereo not drawn),-8.12
